High-throughput results deposited in PubChem BioAssay by National Center for Advancing Translational Sciences (NCATS).
SW480 rereplic: induces DNA re-replication in SW480 colon adenocarcinoma cells; SW480 DNA re-replication, Hoechst DNA content imaging, 48 h; Potency, µM (top dose mostly 46.1 µM), usual class: activators; actives 1.8% (n = 340,000); AID 624297; also: nearly all actives have a fitted effect of over 55% in size
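SW480 cells exposed to compounds for 48 hr at 37 C, 5% CO2, then Hoechst-stained 40 min. Nuclear DNA content imaged by fluorescence scanning (405 nm excitation, 500-530 nm emission); re-replication scored as increased high-intensity nuclei.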
IL1B secr inh: inhibitors of inflammasome signaling (IL-1 beta secretion); THP-1 LPS/ATP IL-1B secretion, AlphaLISA, 16 h; active compounds read low; AID 743279; activity change, % at 57.5 µM; actives 4.7% (n = 360,000); in the data active = activity change below about -50%; inconclusive = mostly about -30% to -49%
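THP-1 cells pretreated 1 hr with compounds (up to 57.5 uM final), then stimulated with LPS (250 ng/mL final) plus ATP (1.25 mM final); secreted IL-1B measured by AlphaLISA after 16 hr, decreased signal indicating inhibition.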
Vif-APOBEC3G blk: Vif-A3G binding inhibition | actives 0.076% (n = 410,000) | AID 602310 | HeLa A3G-eYFP + Vif (tagged APOBEC3G with the HIV-1 protein that degrades it), YFP fluorescence, overnight | Potency, µM (doses to about 46.1 µM), most hits filed as inhibitors; also: nearly all actives have a fitted effect of over 60% in size
Target sequence (Q9HC16 whole entry, looked up): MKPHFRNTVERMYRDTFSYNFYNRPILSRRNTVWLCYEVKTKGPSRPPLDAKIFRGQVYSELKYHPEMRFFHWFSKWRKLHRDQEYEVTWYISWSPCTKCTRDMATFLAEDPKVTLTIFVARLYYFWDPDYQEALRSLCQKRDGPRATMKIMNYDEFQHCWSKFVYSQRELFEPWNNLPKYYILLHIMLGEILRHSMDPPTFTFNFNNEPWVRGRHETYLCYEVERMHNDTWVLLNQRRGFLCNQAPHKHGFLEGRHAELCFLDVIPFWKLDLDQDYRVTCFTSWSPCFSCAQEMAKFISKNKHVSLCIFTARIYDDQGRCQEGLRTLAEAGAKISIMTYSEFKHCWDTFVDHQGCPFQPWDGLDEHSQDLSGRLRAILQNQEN
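Read-out is eYFP fluorescence (Ex 488/Em 500-530) from Vif-expressing HeLa A3G-eYFP cells; more signal means A3G escaped Vif-mediated degradation. Cells plated overnight, compound pinned in, incubated overnight at 37 deg C.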
MCF10A rerep: induces DNA re-replication in MCF 10a normal breast cells. Potency, µM (highest dose often 46.1 µM), actives largely listed as activators. actives 2.9% (n = 350,000). MCF 10A DNA re-replication, Hoechst nuclear intensity, 48 h; also: nearly all actives have a fitted effect of over 50% in size
Vif-A3F inh: Vif-A3F binding inhibition | actives 0.2% (n = 390,000) | AID 602313 | HeLa A3F-eYFP + Vif (tagged APOBEC3F with the HIV-1 protein that degrades it), YFP fluorescence increase | Potency, µM (series often up to 46.1 µM); also: nearly all actives have a fitted effect of over 65% in size
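HeLa cells stably expressing Vif plus C-terminally eYFP-tagged A3F were seeded, incubated overnight at 37 deg C, dosed with compound, incubated overnight again at 37 deg C. Yellow fluorescence (Ex 488/Em 500-530) reported blocked Vif-mediated A3F-eYFP degradation.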
Giardia kill: kills Giardia lamblia; actives 0.15% (n = 340,000); Giardia lamblia trophozoite viability; activity change, % at 7.66 µM, hits read low; in the data active = activity change below about -80%; inconclusive = between about -30% and that limit;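 also: parasites exposed to compound for two days anaerobically before the ATP read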
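Luminescence from cellular ATP indicates surviving trophozoites (100 cells/well) following 48 hrs anaerobic compound treatment at 37 deg C; signal develops 15-30 min at room temperature.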
Numbers stand for hits. Most compounds without a hit are left out; they make up all but 6.9% or so of the library. Unless noted, calls follow the shape of the dose curve; as a rule, active = well fitted curve in the direction sought with a large enough effect; inconclusive = small, poorly fitted or top-dose-only effect, or another doubt; inactive = no such curve, though single readings can be large; an effect the other way counts as inactive or inconclusive.

`O=C(CN1CCCC1)N1c2ccccc2Sc2ccccc21` gave SW480 rereplic inactive, IL1B secr inh inactive, Vif-APOBEC3G blk inactive, MCF10A rerep inactive, Vif-A3F inh inactive and Giardia kill inactive.
CCN(C(=O)CCS(=O)(=O)c1cc2[nH]c(=O)c(=O)[nH]c2cc1C)c1ccccc1 was read as Vif-APOBEC3G blk inactive and Vif-A3F inh inactive.
For O=[N+]([O-])c1ccc(/C=N/NC2=NS(=O)(=O)c3ccccc32)cc1 the results were SW480 rereplic inactive, IL1B secr inh inactive, Vif-APOBEC3G blk inactive, MCF10A rerep inactive, Vif-A3F inh inactive and Giardia kill inactive.
`CCn1c(=N)c(S(=O)(=O)c2ccccc2)cc2c(=O)n3ccccc3nc21` gave SW480 rereplic inactive, IL1B secr inh inactive, Vif-APOBEC3G blk inactive, MCF10A rerep 6.5µM, Vif-A3F inh inactive and Giardia kill inactive.
`OCCCCNCc1ccc(OCc2ccccc2)cc1` gave SW480 rereplic inactive, IL1B secr inh inactive, Vif-APOBEC3G blk inactive, MCF10A rerep inconclusive, Vif-A3F inh inactive and Giardia kill inactive.
Screening CCOC(=O)c1c(S(=O)(=O)N2CCC(C(=O)NCc3cccc(OC)c3)CC2)c(C)n(C)c1C returned Vif-APOBEC3G blk inactive and Vif-A3F inh inactive.
Screening CCN(CC)P(=O)(Nc1ccc(C)cc1Br)c1ccc(N(C)C)cc1NC(=O)c1ccco1 (stereo not given) returned SW480 rereplic inconclusive, IL1B secr inh -66, Vif-APOBEC3G blk inactive, MCF10A rerep inconclusive, Vif-A3F inh inactive and Giardia kill inactive.
Screening CS(=O)(=O)N(CC(=O)Nc1ccccc1-c1ccccc1)c1cccc(F)c1 returned SW480 rereplic inactive, IL1B secr inh inactive, Vif-APOBEC3G blk inactive, MCF10A rerep 0.651µM, Vif-A3F inh inactive and Giardia kill inactive.
Screening CCc1nnc(NC(=O)CSc2nc(-c3ccc(F)cc3)cc(-c3ccccc3)c2C#N)s1 returned SW480 rereplic inactive, IL1B secr inh inactive, Vif-APOBEC3G blk inactive, MCF10A rerep 12µM, Vif-A3F inh inactive and Giardia kill inactive.
`CC(=O)Oc1ccc2cc(-c3nc4c(s3)CCc3ccccc3-4)c(=O)oc2c1` gave Vif-APOBEC3G blk inactive and Giardia kill inactive.
`Cn1c(=O)c2c(nc(N3CCOCC3)n2Cc2cccc(Br)c2)n(C)c1=O` gave Vif-APOBEC3G blk inactive and Vif-A3F inh inactive.
Screening Cc1ccc(-n2c(N)c(S(=O)(=O)c3ccccc3)c3nc4ccccc4nc32)cc1 returned SW480 rereplic inactive, IL1B secr inh inactive, Vif-APOBEC3G blk inactive, MCF10A rerep inactive, Vif-A3F inh inactive and Giardia kill inactive.
Screening COc1ccc(Cl)cc1N1C(=O)/C(=C/c2sccc2C)N=C1SCC(=O)NC1CC1 returned SW480 rereplic inconclusive, IL1B secr inh -69.9, Vif-APOBEC3G blk inactive, MCF10A rerep inconclusive, Vif-A3F inh inconclusive and Giardia kill inactive.
`CCn1c(SCc2ccccc2Cl)nc(=O)c2c(C(=O)OC)cc(C3CC3)nc21` gave Vif-APOBEC3G blk inactive and Vif-A3F inh inactive.
`CCc1ccc2[nH]c(=O)c(CN(Cc3ccc4c(c3)OCO4)Cc3nnnn3C3CCCC3)cc2c1` gave SW480 rereplic inconclusive, IL1B secr inh -66, Vif-APOBEC3G blk inactive, MCF10A rerep inactive, Vif-A3F inh inactive and Giardia kill inactive.
`CN1CCN(c2nc(-c3cccc([N+](=O)[O-])c3)nc3ccccc23)CC1` gave SW480 rereplic 23.1µM, Vif-APOBEC3G blk inactive, MCF10A rerep 23.1µM, Vif-A3F inh inactive and Giardia kill inactive.
For CCOC(=O)C1=C(C)NC2=C(C(=O)C(C(=O)OCC)C(c3ccco3)C2)C1c1ccccc1C (stereo not given) the results were Vif-APOBEC3G blk inactive.
Screening Cc1cc(=O)n(CC(=O)NCCC(C)C)c2c1c(C)nn2C returned Vif-APOBEC3G blk inactive and Vif-A3F inh inactive.
Cc1ccc(S(=O)(=O)C(C#N)c2nc3ccccc3nc2N2CCCC2)cc1 (stereo not given) was read as SW480 rereplic inactive, IL1B secr inh inactive, Vif-APOBEC3G blk inconclusive, MCF10A rerep inconclusive, Vif-A3F inh 22.4µM and Giardia kill inactive.
`CCc1c(-c2ccc(Br)cc2)ncn1Cc1cccc(-c2ccccc2)c1` gave IL1B secr inh -62.
Screening Cc1ccc2c(c1)C(c1ccccc1)N(C(=O)COc1ccc(Cl)cc1Cl)CC(=O)N2 (stereo not given) returned Vif-APOBEC3G blk inactive and Vif-A3F inh inactive.
Screening Cc1cc(C(=O)C[N+]2(C)CCOCC2)c(C)n1-c1ccc(Br)cc1 returned SW480 rereplic inactive, IL1B secr inh -69, Vif-APOBEC3G blk inactive, MCF10A rerep inactive, Vif-A3F inh inactive and Giardia kill inactive.
`O=S1(=O)C2CC3OC2(CC3c2ccc(F)cc2)CN1Cc1ccc(Cl)cc1` (stereo not given) gave Vif-APOBEC3G blk inactive and Giardia kill inactive.
CS(=O)(=O)c1ccc(/C=C2\C=Cc3ccccc32)cc1 was read as Vif-APOBEC3G blk inactive.
O=C(Nc1ccc(Cl)cc1)Nc1cccc2nsnc12 was read as SW480 rereplic inconclusive, IL1B secr inh inconclusive, Vif-APOBEC3G blk inactive, MCF10A rerep 18µM, Vif-A3F inh inactive and Giardia kill inactive.
For Cc1cccc(NC(=S)NC2CCSc3ccccc32)c1 (stereo not given) the results were SW480 rereplic inactive, IL1B secr inh -60.6, Vif-APOBEC3G blk inactive, MCF10A rerep inactive, Vif-A3F inh inconclusive and Giardia kill inactive.
For COc1nc(-c2cccs2)cc(-c2ccc(C)cc2)c1C#N the results were SW480 rereplic 4µM, IL1B secr inh inactive, Vif-APOBEC3G blk inactive, MCF10A rerep inconclusive, Vif-A3F inh inactive and Giardia kill inactive.
CC(=O)c1cccc(N(CC(=O)Nc2ccc(S(=O)(=O)N3CCOCC3)cc2)S(C)(=O)=O)c1 was read as SW480 rereplic inactive, IL1B secr inh inactive, Vif-APOBEC3G blk inactive, MCF10A rerep inactive, Vif-A3F inh inactive and Giardia kill inactive.
CCc1ccc(NC(=O)C(C)OC(=O)c2cc(=O)[nH]c3ccc(S(=O)(=O)Nc4ccc(F)cc4)cc23)cc1 (stereo not given) was read as SW480 rereplic inactive, IL1B secr inh inactive, Vif-APOBEC3G blk inconclusive, MCF10A rerep 20.6µM, Vif-A3F inh inconclusive and Giardia kill inactive.
`O=C(CCCN1C(=O)c2cccc3cccc(c23)C1=O)N1CCN(c2ccc(F)cc2)CC1` gave SW480 rereplic inactive, IL1B secr inh -54, Vif-APOBEC3G blk inactive, MCF10A rerep inactive, Vif-A3F inh inactive and Giardia kill inactive.
